Source: PubChem BioAssay AID1159580 (chemical genetic matrix, 2015)
“And” between values parts separate entries of the source, which are not always exact repeats. Equal values may be shown once. In all, about 5,500 compounds went through this assay and about 2,000 (36%) were called active. Roughly 18% stayed inconclusive and do not appear here. Cut-off read from the data, not from the text of the source: active = normalized growth mostly below about 0.91 (no sharp cut-off); inconclusive = no clear call, values can overlap the other calls; inactive = mostly above about 0.92. Some of the results follow.

Assay: chemical genetic growth profiling, strain panel (AID 1159580);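 note: tested at 20 µM; growth read once vehicle control cultures reached saturation at 30 °C; 1 = growth at the plate median or of vehicle wells; lower values mean less growth of the strain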
Conditions: S. cerevisiae deletion strains, growth OD

Measured: normalized growth

Cc1cc(O)cc(C)c1Cl
active: locus YAL026C, strain drs2, active compounds read low 0.831 | locus YBL061C, strain skt5, active compounds read low 0.914 | locus YBR009C, strain hhf1, active compounds read low 0.873 | locus YBR023C, strain chs3, active compounds read low 0.899 | locus YBR279W, strain paf1, active compounds read low 0.899 | locus YCL011C, strain gbp2, active compounds read low 0.906 | locus YCL016C, strain dcc1, active compounds read low 0.892 | locus YCL061C, strain MRC1, active compounds read low 0.916 | locus YCR088W, strain abp1, active compounds read low 0.891 | locus YDR137W, strain rgp1, active compounds read low 0.41 | locus YDR159W, strain sac3, active compounds read low 0.588 | locus YDR195W, strain ref2 1.35 [resistant] | locus YDR335W, strain msn5, active compounds read low 0.898 | locus YDR392W, strain spt3, active compounds read low 0.653 | locus YEL061C, strain CIN8 (second series), active compounds read low 0.898 | locus YER015W, strain faa2, active compounds read low 0.839 | locus YER016W, strain bim1, active compounds read low 0.874 | locus YER111C, strain swi4, active compounds read low 0.905 | locus YER155C, strain BEM2 (second series), active compounds read low 0.603 | locus YGL078C, strain dbp3, active compounds read low 0.919 | locus YGL253W, strain hxk2, active compounds read low 0.895 | locus YHR027C, strain rpn1, active compounds read low 0.838 | locus YHR142W, strain chs7, active compounds read low 0.77 | locus YJL164C, strain tpk1, active compounds read low 0.887 | locus YJL166W, strain qcr8, active compounds read low 0.849
inactive: locus YAL021C, strain ccr4, active compounds read low 0.918 | locus YAL030W, strain snc1, active compounds read low 0.961 | locus YBR021W, strain FUR4, active compounds read low 1.04 | locus YBR171W, strain sec66, active compounds read low 0.912 | locus YBR229C, strain ROT2, active compounds read low 0.993 | locus YBR231C, strain swc5, active compounds read low 0.945 | locus YCL029C, strain bik1, active compounds read low 0.981 | locus YCL069W, strain vba3, active compounds read low 0.929 | locus YDL005C, strain med2, active compounds read low 1.02 | locus YDL035C, strain GPR1, active compounds read low 0.942 | locus YDL040C, strain nat1, active compounds read low 0.968 | locus YDL074C, strain BRE1, active compounds read low 0.968 | locus YDL101C, strain DUN1, active compounds read low 1.01 | locus YDL185W, strain tfp1, active compounds read low 0.988 | locus YDL192W, strain arf1, active compounds read low 1.02 | locus YDR001C, strain nth1, active compounds read low 0.951 | locus YDR069C, strain doa4, active compounds read low 0.992 | locus YDR101C, strain arx1, active compounds read low 0.928 | locus YDR150W, strain NUM1, active compounds read low 0.998 | locus YDR162C, strain NBP2, active compounds read low 0.957 | locus YDR297W, strain sur2, active compounds read low 0.968 | locus YDR318W, strain mcm21, active compounds read low 0.981 | locus YDR334W, strain swr1, active compounds read low 0.957 | locus YDR388W, active compounds read low 1 | locus YDR502C, strain sam2, active compounds read low 0.949 | locus YEL003W, strain gim4, active compounds read low 0.965 | locus YEL037C, strain rad23, active compounds read low 0.953 | locus YEL061C, strain CIN8, active compounds read low 0.988 | locus YER110C, active compounds read low 1 | locus YER155C, strain BEM2, active compounds read low 0.992 | locus YER167W, strain BCK2, active compounds read low 0.975 | locus YFR010W, strain ubp6, active compounds read low 0.93 | locus YGL086W, strain mad1, active compounds read low 0.945 | locus YGL167C, strain pmr1, active compounds read low 0.999 | locus YGL173C, strain kem1, active compounds read low 0.927 | locus YGL227W, strain vid30, active compounds read low 0.949 | locus YGL240W, strain doc1, active compounds read low 0.978 | locus YGL248W, strain PDE1, active compounds read low 0.999 | locus YGR078C, strain PAC10, active compounds read low 0.974 | locus YGR135W, strain pre9, active compounds read low 0.994 | locus YGR252W, strain gcn5, active compounds read low 0.979 | locus YHR013C, strain ard1, active compounds read low 0.97 | locus YHR030C, strain SLT2, active compounds read low 0.995 and 0.921 | locus YHR079C, strain IRE1 (second series), active compounds read low 0.996 | locus YHR079C, strain IRE1, active compounds read low 0.929 | locus YHR094C, strain hxt1, active compounds read low 1 | locus YHR129C, strain ARP1, active compounds read low 0.998 | locus YHR200W, strain rpn10, active compounds read low 0.984 | locus YIL066C, strain RNR3, active compounds read low 0.981 | locus YIL073C, strain SPO22, active compounds read low 1.04 | locus YIL125W, strain kgd1, active compounds read low 0.993 | locus YIR030C, strain dcg1, active compounds read low 0.998 | locus YJL092W, strain hpr5, active compounds read low 0.923 | locus YJL095W, strain BCK1 (second series), active compounds read low 0.951 | locus YJL095W, strain BCK1, active compounds read low 0.986 and 0.94 | locus YJL115W, strain asf1, active compounds read low 0.997 | locus YJL129C, strain trk1, active compounds read low 0.899 | locus YJL134W, strain LCB3, active compounds read low 0.998 | locus YJL154C, strain vps35, active compounds read low 0.96 | locus YJL168C, strain set2, active compounds read low 1 | locus YJL187C, strain SWE1 (second series), active compounds read low 1 | locus YJR043C, strain POL32, active compounds read low 0.96 | locus YJR066W, strain TOR1, active compounds read low 0.955
